Where “and” joins values, the source holds several entries; their conditions need not be identical. Equal entries are not always repeated. Records with an inconclusive call do not appear. Entries that show only a call come without a potency. Values without a mark were called inactive. Calls of active or inactive are those of the source. Calls follow the shape of the dose curve; as a rule, active = well fitted curve in the direction sought with a large enough effect in the repeat runs; inconclusive = weak or mixed curves; inactive = no such curve, though single readings can be large; an effect the other way counts as inactive or inconclusive.
What was measured:
[1] = target: Cytochrome P450 2C9 (Homo sapiens) (UniProt P11712); assay: Cytochrome P450 Family 2 Subfamily C Member 9 (CYP2C9) small molecule antagonists: luciferase reporter qHTS assay (AID 1671198); as to activity change, negative = inhibition: series mostly up to about 120 µM
Cytochrome P450 2C9 (Homo sapiens), sequence (P11712 whole entry, looked up): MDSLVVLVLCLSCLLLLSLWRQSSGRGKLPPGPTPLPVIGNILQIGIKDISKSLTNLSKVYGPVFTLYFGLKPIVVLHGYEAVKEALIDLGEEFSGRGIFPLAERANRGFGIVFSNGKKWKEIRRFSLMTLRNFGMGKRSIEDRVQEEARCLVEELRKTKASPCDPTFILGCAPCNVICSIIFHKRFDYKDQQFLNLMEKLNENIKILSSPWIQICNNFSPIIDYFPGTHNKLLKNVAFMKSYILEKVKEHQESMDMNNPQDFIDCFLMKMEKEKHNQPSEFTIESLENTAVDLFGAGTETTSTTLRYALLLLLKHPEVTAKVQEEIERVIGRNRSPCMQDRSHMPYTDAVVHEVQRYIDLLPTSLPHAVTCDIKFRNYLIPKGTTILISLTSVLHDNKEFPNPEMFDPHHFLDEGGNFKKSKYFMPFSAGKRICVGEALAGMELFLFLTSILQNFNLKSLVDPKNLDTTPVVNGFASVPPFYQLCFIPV
How it was run: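 CYP2C9 activity was measured with a P450-Glo proluciferin substrate. Enzyme–substrate mix was held with compound for 10 min at room temperature, then NADPH regeneration solution was added for 1 h at 37C. Luciferin product was read as luminescence.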

[2] = target: Cytochrome P450 1A2 (Homo sapiens) (UniProt P05177); assay: Cytochrome P450 Family 1 Subfamily A Member 2 (CYP1A2) small molecule antagonists: luciferase reporter qHTS assay (AID 1671199); as to activity change, negative = inhibition: series mostly up to about 120 µM
Cytochrome P450 1A2 (Homo sapiens), sequence (P05177 whole entry, looked up): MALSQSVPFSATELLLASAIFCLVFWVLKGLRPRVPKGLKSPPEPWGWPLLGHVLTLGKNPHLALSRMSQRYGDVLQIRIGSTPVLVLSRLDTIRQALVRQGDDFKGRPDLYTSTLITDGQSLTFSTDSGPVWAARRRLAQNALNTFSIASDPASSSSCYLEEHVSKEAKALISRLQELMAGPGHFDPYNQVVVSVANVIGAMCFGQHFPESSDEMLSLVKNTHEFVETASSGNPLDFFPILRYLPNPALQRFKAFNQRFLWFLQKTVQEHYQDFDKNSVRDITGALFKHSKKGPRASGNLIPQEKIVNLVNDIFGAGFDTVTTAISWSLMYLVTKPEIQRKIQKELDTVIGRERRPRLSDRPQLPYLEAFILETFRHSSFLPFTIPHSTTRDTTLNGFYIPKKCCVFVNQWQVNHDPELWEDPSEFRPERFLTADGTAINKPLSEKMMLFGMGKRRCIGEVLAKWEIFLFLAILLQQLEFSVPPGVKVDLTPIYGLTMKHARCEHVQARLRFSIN
How it was run: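 CYP1A2 turnover of a luminogenic substrate was quantified after 1 h with NADPH regeneration at room temperature. Furafylline served as positive control.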

[3] = target: Voltage-gated inwardly rectifying potassium channel KCNH2 (Homo sapiens) (UniProt Q12809); assay: Human Ether-a-go-go-Related Gene (hERG) channel small molecule antagonists: fluorescence cell-based qHTS assay (AID 1671200);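 as to activity change, negative = inhibition: hERG-expressing U2OS cells given a thallium stimulus after FluxOR II dye loading; series mostly up to about 77 µM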
Voltage-gated inwardly rectifying potassium channel KCNH2 (Homo sapiens), sequence (Q12809 whole entry, looked up): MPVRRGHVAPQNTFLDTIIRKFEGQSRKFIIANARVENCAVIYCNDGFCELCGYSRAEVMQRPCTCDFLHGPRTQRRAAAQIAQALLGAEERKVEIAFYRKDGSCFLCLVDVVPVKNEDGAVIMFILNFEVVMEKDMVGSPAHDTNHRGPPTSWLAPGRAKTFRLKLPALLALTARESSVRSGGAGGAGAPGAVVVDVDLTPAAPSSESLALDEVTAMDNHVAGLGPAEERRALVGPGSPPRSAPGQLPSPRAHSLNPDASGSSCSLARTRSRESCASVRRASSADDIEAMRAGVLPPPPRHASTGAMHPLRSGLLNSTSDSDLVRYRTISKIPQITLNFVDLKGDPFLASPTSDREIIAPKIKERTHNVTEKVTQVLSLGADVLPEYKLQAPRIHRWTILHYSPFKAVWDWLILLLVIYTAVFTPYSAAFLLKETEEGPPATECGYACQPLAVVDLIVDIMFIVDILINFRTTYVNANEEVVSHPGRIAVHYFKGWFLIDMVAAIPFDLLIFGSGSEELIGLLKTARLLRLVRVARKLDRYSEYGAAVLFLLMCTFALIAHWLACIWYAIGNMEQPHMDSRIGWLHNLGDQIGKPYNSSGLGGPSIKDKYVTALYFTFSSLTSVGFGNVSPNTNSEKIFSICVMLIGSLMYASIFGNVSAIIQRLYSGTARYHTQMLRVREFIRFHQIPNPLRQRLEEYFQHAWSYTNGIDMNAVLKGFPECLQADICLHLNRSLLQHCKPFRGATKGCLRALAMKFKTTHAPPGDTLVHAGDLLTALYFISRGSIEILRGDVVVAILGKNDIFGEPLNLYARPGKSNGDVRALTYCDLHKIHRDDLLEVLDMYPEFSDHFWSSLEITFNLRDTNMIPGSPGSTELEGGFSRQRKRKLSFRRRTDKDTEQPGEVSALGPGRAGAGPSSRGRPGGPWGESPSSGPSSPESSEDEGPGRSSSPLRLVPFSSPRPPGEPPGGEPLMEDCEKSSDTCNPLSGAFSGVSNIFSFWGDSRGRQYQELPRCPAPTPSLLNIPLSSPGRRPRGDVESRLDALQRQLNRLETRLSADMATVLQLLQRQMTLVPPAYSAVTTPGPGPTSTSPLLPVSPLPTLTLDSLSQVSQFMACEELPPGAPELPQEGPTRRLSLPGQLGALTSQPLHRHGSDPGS
How it was run: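 Read-out: thallium influx as a surrogate for potassium, tracked as fluorescence (480 nm ex/540 nm em) every second for 2 min after Stimulus Buffer addition in dye-loaded hERG-U2OS cells.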

[4] = target: Cytochrome P450 3A4 (Homo sapiens) (UniProt P08684); assay: Cytochrome P450 Family 3 Subfamily A Member 4 (CYP3A4) small molecule antagonists: luciferase reporter qHTS assay (AID 1671201); as to activity change, negative = inhibition: series mostly up to about 120 µM
Cytochrome P450 3A4 (Homo sapiens), sequence (P08684 whole entry, looked up): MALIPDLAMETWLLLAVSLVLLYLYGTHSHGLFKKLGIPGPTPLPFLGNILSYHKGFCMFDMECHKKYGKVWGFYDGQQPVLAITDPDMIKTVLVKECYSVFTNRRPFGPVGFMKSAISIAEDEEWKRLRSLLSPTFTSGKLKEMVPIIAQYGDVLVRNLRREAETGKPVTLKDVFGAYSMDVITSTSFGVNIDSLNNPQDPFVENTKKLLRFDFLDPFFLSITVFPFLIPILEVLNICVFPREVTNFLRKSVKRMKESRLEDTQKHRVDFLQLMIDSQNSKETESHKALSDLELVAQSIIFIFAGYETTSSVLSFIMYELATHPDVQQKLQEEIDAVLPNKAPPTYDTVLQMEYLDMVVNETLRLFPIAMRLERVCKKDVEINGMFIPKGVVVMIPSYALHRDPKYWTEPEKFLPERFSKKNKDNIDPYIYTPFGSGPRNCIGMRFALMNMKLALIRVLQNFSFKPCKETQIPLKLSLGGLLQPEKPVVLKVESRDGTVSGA
How it was run: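 Luminescent readout (RLU) proportional to CYP3A4 activity, from luciferin generated off a proluciferin substrate. Enzyme–substrate mix plus compound 10 min at room temp, NADPH regeneration 1 h, detection reagent 20 min.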
Also: nearly all actives have a fitted effect of over 50% in size.
Potency is read from the fitted curve at half-maximal effect.

## Cc1cc(=O)[nH]c(=O)[nH]1
[1]
  Potency: inactive
[2]
  Potency: inactive
[3]
  Potency: inactive
[4]
  Potency: inactive

## C=CC/C=C/C/C=C/C/C=C/C
[1]
  Potency: inactive
[3]
  Potency: inactive
[4]
  Potency: inactive

## CC1CNCC(C)O1 (stereo unspecified)
[1]
  Potency: inactive
[3]
  Potency: inactive
[4]
  Potency: inactive

## COc1ccccc1OCCNCC(O)COc1cccc2[nH]c3ccccc3c12 (stereo unspecified)
[2]
  Potency: 8.12 µM (active)

## CCCCCCCCCCCC(=O)N(CC)CC
[1]
  Potency: 50.2 µM (active)
[3]
  Potency: inactive
[4]
  Potency: inactive

## COc1cccc(O)c1
[1]
  Potency: inactive
[3]
  Potency: inactive
[4]
  Potency: inactive

## O=C(c1ccccc1)c1cc(Cl)ccc1O
[1]
  Potency: 33.8 µM (active)
[2]
  Potency: 12 µM (active)
[4]
  Potency: inactive

## CC(O)C#CC(C)O (stereo unspecified)
[1]
  Potency: inactive
[3]
  Potency: inactive
[4]
  Potency: inactive

## C=CC(=O)OCCOCC(CC)(COCCOC(=O)C=C)COCCOC(=O)C=C
[1]
  Potency: 26.3 µM (active)
[3]
  Potency: inactive
[4]
  Potency: 0.932 µM (active)

## CO[C@H]1C=CO[C@@]2(C)Oc3c(C)c(O)c4c(O)c(cc(O)c4c3C2=O)NC(=O)/C(C)=C\C=C/[C@H](C)[C@H](O)[C@@H](C)[C@@H](O)[C@@H](C)[C@H](OC(C)=O)[C@@H]1C
[1]
  Potency: 10.1 µM (active)
[4]
  Potency: 1.27 µM (active)

## NC(=O)c1nc(-c2cccc(-c3cc(F)ccc3OCC(F)(F)C(F)(F)F)c2)n[nH]1
[1]
  Potency: 28.3 µM (active)
[3]
  Potency: 43.6 µM (active)

## COC(=O)CC(C)CCC=C(C)C (stereo unspecified)
[1]
  Potency: inactive
[3]
  Potency: inactive
[4]
  Potency: inactive

## COC(=O)CC#N
[1]
  Potency: inactive
[3]
  Potency: inactive
[4]
  Potency: inactive

## CC1(C)COCN1
[1]
  Potency: inactive
[3]
  Potency: inactive
[4]
  Potency: inactive

## CCC(=O)OCCc1ccccc1
[1]
  Potency: 13.6 µM (active)
[3]
  Potency: inactive
[4]
  Potency: inactive

## COc1nccnc1CC(C)C
[1]
  Potency: inactive
[3]
  Potency: inactive
[4]
  Potency: inactive

## Clc1nc2ccccc2s1
[1]
  Potency: inactive
[3]
  Potency: inactive
[4]
  Potency: inactive

## CC1=C(/C=C/C(C)=C/C=C/C(C)=C\C=O)C(C)(C)CCC1
[1]
  Potency: 59.9 µM (active)
[4]
  Potency: 30 µM (active)

## CCCCCCCCCCCCCCNCCO
[1]
  Potency: inactive
[2]
  Potency: 28.8 µM (active)
[4]
  Potency: inactive

## CCCCCCOc1cc(C)c(O)c(C)c1C
[1]
  Potency: 25.5 µM (active)
[2]
  Potency: 11.4 µM (active)
[4]
  Potency: 28.6 µM (active)

## CC(C)(C)c1cc(/C=C2\SC(=N)NC2=O)cc(C(C)(C)C)c1O
[1]
  Potency: 1.78 µM (active)
[3]
  Potency: inactive
[4]
  Potency: 11.2 µM (active)

## CC(=O)c1ccccc1N
[1]
  Potency: inactive
[3]
  Potency: inactive
[4]
  Potency: inactive

## C#CC(O)CCC (stereo unspecified)
[1]
  Potency: inactive
[3]
  Potency: inactive
[4]
  Potency: inactive

## O=C(O)CCCCCCC(=O)O
[1]
  Potency: inactive
[3]
  Potency: inactive
[4]
  Potency: inactive

## NC1(c2ccc(-c3nc4ccn5c(=O)[nH]nc5c4cc3-c3ccccc3)cc2)CCC1
[1]
  Potency: inactive
[2]
  Potency: inactive
[4]
  Potency: inactive

## CC(C)OC(=O)c1cc(C(=O)OC(C)C)cc([N+](=O)[O-])c1
[1]
  Potency: 0.84 µM (active)
[2]
  Potency: 2.33 µM (active)
[4]
  Potency: inactive

## CCc1cccc(CC)c1NC(=O)C(=O)O
[1]
  Potency: inactive
[3]
  Potency: inactive
[4]
  Potency: inactive

## CC(C)(C)CC(C)(C)c1ccccc1O
[1]
  Potency: 17.9 µM (active)
[2]
  Potency: 35.8 µM (active)
[4]
  Potency: 63.6 µM (active)

## CC1(C)C(=O)N(CO)C(=O)N1CO
[1]
  Potency: inactive
[3]
  Potency: inactive
[4]
  Potency: inactive

## CSc1ccc2c(c1)N(CCC1CCCCN1C)c1ccccc1S2 (stereo unspecified)
[1]
  Potency: 70.7 µM (active)
[2]
  Potency: 28.1 µM (active) and 15.5 µM (active)
[4]
  Potency: inactive

## S=C(SSSSSSC(=S)N1CCCCC1)N1CCCCC1
[1]
  Potency: 7.83 µM (active)
[3]
  activity change, negative = inhibition: -18.7% [at 15.8 µM]

## Cc1cccc(Br)c1
[1]
  Potency: 40.1 µM (active)
[3]
  Potency: inactive
[4]
  Potency: inactive

## CCCCN(CCCC)CCC(O)c1cc2c(Cl)cc(Cl)cc2c2cc(C(F)(F)F)ccc12 (stereo unspecified)
[1]
  Potency: inactive
[3]
  Potency: 1.07 µM (active)

## CCCCCCCCCCc1ccccc1
[1]
  Potency: inactive
[4]
  Potency: inactive

## C[Si](C)(C)Cl
[1]
  Potency: inactive
[3]
  Potency: inactive
[4]
  Potency: inactive

## O=C1OC(OC(=O)c2cccnc2Nc2cccc(C(F)(F)F)c2)c2ccccc21 (stereo unspecified)
[1]
  Potency: 6.17 µM (active)
[2]
  Potency: 9.77 µM (active)
[4]
  Potency: inactive

## c1cc(OCC2CO2)cc(OCC2CO2)c1 (stereo unspecified)
[1]
  Potency: 39.6 µM (active)
[3]
  Potency: inactive
[4]
  Potency: 35.3 µM (active)

## COC(=O)[C@]1(C)CCC[C@@]2(C)[C@H]1CC=C1C=C(C(C)C)CC[C@@H]12
[1]
  Potency: 31.7 µM (active)
[3]
  Potency: inactive
[4]
  Potency: 35.6 µM (active)

## CCCCCCS
[1]
  Potency: inactive
[3]
  Potency: inactive
[4]
  Potency: inactive

## COc1ccc(C#N)cc1
[1]
  Potency: inactive
[3]
  Potency: inactive
[4]
  Potency: inactive

## CC(=O)Nc1ccc(O)cc1
[1]
  Potency: inactive
[3]
  Potency: inactive

## CCC(C)C(=O)OC (stereo unspecified)
[2]
  Potency: inactive
[3]
  Potency: inactive
[4]
  Potency: inactive

## C=CC(=C)CCC=C(C)C
[2]
  Potency: inactive
[3]
  Potency: inactive

## C=CC(=O)OCC(O)COc1ccccc1 (stereo unspecified)
[2]
  Potency: 35.6 µM (active)
[3]
  Potency: inactive
[4]
  Potency: inactive

## CC(C)c1cccc(C(C)C)c1N1C(=O)c2ccc(O)cc2C1=O
[2]
  Potency: inactive
[3]
  Potency: inactive

## Brc1ccccc1-c1ccccc1
[2]
  Potency: 16.6 µM (active)
[3]
  Potency: 31.4 µM (active)
[4]
  Potency: inactive

## Cc1cccc(N(C)C)c1
[2]
  Potency: inactive
[3]
  Potency: inactive
[4]
  Potency: inactive

## COc1cc(C(=O)NS(=O)(=O)c2ccccc2C)ccc1Cc1cn(C)c2ccc(NC(=O)OC3CCCC3)cc12
[2]
  Potency: inactive
[3]
  Potency: inactive

## OCCN1CN(CCO)CN(CCO)C1
[2]
  Potency: inactive
[3]
  Potency: inactive
[4]
  Potency: inactive

## CCC(C)c1ccccc1 (stereo unspecified)
[2]
  Potency: inactive
[3]
  Potency: inactive

## C[C@]12CC[C@H]3C(=CCc4cc(O)ccc43)[C@@H]1CCC2=O
[2]
  Potency: 35.6 µM (active)
[3]
  Potency: inactive
[4]
  Potency: 20 µM (active)

— PubChem BioAssay (Tox21)
